High-throughput results deposited in PubChem BioAssay by National Center for Advancing Translational Sciences (NCATS).
TbPYK inhibitor: T. brucei pyruvate kinase inhibition; hit rate 0.12% among 410,000; TbPYK enzyme, Kinase-Glo Plus ATP luminescence, 45 min; Q57TT1; Potency, µM (series often up to 76.8 µM), without a hit: at the highest dose activity, negative = inhibition, actives largely listed as inhibitors; AID 624173; note: nearly all actives have a fitted effect of over 50% in size
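Assay buffer: 50 mM TEA pH 7.2, 100 mM KCl, 10 mM MgCl2, 0.05% BSA, 0.01% Tween-20. Pyruvate kinase from T. brucei plus substrate met compound, then ADP (130 uM final). Luminescence was read post 45 min RT.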
Sm TGR block: inhibitors of Schistosoma mansoni thioredoxin glutathione reductase; Potency, µM (highest dose often 114 µM), inactives show at the top dose activity change, negative = inhibition, hits mostly inhibitors; hit rate 3% among 360,000; purified TGR, DTNB reduction, TNB absorbance 405 nm; Q962Y6; note: nearly all actives have a fitted effect of over 60% in size
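TGR 20 nM + NADPH 100 uM (dispensed conc.), cpd preinc 15 min RT; start with NADPH (500 uM addition) then DTNB (15 mM addition). Kinetic TNB absorbance, 405 nm filter. Four-parameter Hill fit across titration.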
LmPK inhibitor: blocks Leishmania mexicana pyruvate kinase activity; Q27686; AID 1721; hit rate 0.37% among 290,000; Potency, µM (doses to about 57.5 µM), for inactives: at the top dose activity change, negative = inhibition, usual class: inhibitors; purified LmPK, Kinase-Glo ATP luminescence, 1 h
Target sequence (Q27686 whole entry, looked up): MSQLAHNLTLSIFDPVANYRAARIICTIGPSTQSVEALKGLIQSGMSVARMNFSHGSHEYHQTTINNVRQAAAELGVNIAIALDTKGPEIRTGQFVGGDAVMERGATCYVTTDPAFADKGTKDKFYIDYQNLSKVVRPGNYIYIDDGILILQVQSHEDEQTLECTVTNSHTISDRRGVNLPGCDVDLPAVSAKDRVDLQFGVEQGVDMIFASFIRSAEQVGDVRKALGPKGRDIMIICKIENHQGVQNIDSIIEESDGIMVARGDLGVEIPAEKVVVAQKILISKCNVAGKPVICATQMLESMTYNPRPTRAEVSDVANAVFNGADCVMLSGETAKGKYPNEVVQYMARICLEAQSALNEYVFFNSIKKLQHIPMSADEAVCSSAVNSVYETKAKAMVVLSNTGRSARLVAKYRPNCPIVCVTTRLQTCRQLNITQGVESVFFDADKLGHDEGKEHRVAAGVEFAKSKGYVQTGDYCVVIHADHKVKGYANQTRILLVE
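qHTS format; LmPK 0.1 nM; substrates PEP 0.5 mM and ADP 0.1 mM. One-hour room-temperature incubation, then coupled luciferase luminescence; 0.5 nM enzyme wells mark activation.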
RE007 growth inh: less growth of the S. pombe RE007 Vpr strain | S. pombe RE007 Vpr strain, BacTiter-Glo ATP luminescence, 24 h | Potency, µM (highest dose often 92.2 µM), inactives show at the highest dose activity change, negative = less growth, actives largely listed as inhibitors | hit rate 0.21% among 360,000 | AID 651644; active = well fitted falling curve with a large enough effect; inconclusive = small, poorly fitted or top-dose-only effect; inactive = no such curve, though single readings can be large or run the other way; note: nearly all actives have a fitted effect of over 50% in size
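Fission yeast RE007 carrying one integrated HIV-1 vpr copy, seeded at OD 0.01 in PMG+AL medium with 23 nL pinned compound. Grown 24 h at 30 degrees; viability read by BacTiter-Glo luminescence after 5 min.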
AMA1 RON2 block: inhibitors of Plasmodium falciparum AMA1-RON2 interaction. AlphaScreen AMA1-biotinylated RON2 peptide binding. Potency, µM (doses to about 58.2 µM), inactives show top-dose activity change, negative = inhibition, most hits filed as inhibitors. hit rate 0.2% among 360,000. AID 720542;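 note: 0% = vehicle wells and -100% = peptide control; nearly all actives have a fitted effect of over 45% in size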
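AMA1 (3D7) with his tag at 25 nM final met compounds first, then biotinylated RON2 peptide at 25 nM; detection used donor plus acceptor beads, 10 µg/mL apiece, read by AlphaScreen after 30 min at room temperature.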
The depositor's hits bear a star; ? = inconclusive; / = no result shown; [ ] = remark or other dose. Rows were chosen to be rich in hits. Some 3.2% of all compounds tested hit in one or more screens of this group. Unless noted, calls come from the whole dose curve; as a rule, active = well fitted curve in the direction sought with a large enough effect; inconclusive = small, poorly fitted or top-dose-only effect, or another doubt; inactive = no such curve, though single readings can be large; an effect the other way counts as inactive or inconclusive. Unless noted, % is set by controls: 0 for no effect and ±100 for the full control effect; potency is the fitted concentration of half-maximal effect.

SMILES	TbPYK inhibitor	Sm TGR block	LmPK inhibitor	RE007 growth inh	AMA1 RON2 block
COc1ccc(-c2c(C)c3ccc(O)c(CN4CCC(C)CC4)c3oc2=O)cc1OC	0%	7%	/	/	/
COc1ccc(CCN(C)CC(=O)Nc2c(C)cc(C)cc2C)cc1OC	1%	100µM*	3%	17%	6%
CSCCC(NS(=O)(=O)c1ccc2c(c1)oc(=O)n2C)C(=O)NCCc1ccc(C)cc1 (stereo not drawn)	6%[15.4 µM]	3%	/	/	/
O=C(Cc1cc(=O)[nH]c(=O)[nH]1)N1CCC(Cc2ccccc2)CC1	0%	-3%	-1%	6%	10%
O=C(N/N=C/c1c(O)n(CCc2ccccc2)c(=O)[nH]c1=O)c1ccncc1	-8%	18µM*	5%	/	11%
CCN1c2ccccc2N(C)C1(C)c1ccccc1 (stereo not drawn)	?	35µM*	?	?	32µM*
CCN(C(=O)c1sc2nc3n(c(=O)c2c1C)CCCCC3)c1ccc(OC)cc1	2%	22µM*	/	/	/
CN(C)S(=O)(=O)c1cc(NC2CC(=O)N(c3ccc(F)cc3)C2=O)ccc1Cl (stereo not drawn)	1%	25µM*	4%	-5%	-1%
Cc1ccc(-c2nc(CCNC(=O)C(=O)Nc3ccc(C)c(Cl)c3)cs2)cc1	0%	5%	/	/	/
COC(=O)C1=C(C)NC(=O)/C1=C\N(C)C	-19%	25µM*	-1%	-10%	8%
C#CCOCCOCCOCCNc1nc(N2CCN(C(=O)[C@H]([C@@H](C)CC)n3cc([C@@H](N)Cc4ccc(O)cc4)nn3)CC2)nc(N2CCN(C(=O)[C@H](CCCCN)n3cc([C@@H](N)CC(C)C)nn3)CC2)n1	/	13µM*	-3%	/	/
COc1ccc(Cl)cc1NC(=O)c1cc(S(=O)(=O)N2CCc3ccccc32)cn1C	-6%	2%	/	/	/
COc1nccnc1NS(=O)(=O)c1ccc(NC(=S)NC(=O)c2cccnc2)cc1	0%	20µM*	-19%	3%	-4%
CSc1cccc(NC(=O)CN(C)S(=O)(=O)c2cnc[nH]2)c1	-6%	16%	0%	-1%	5µM*
Cc1c(Cl)cccc1NC(=O)C1C2C=CC(C2)C1C(=O)O (stereo not drawn)	-8%	5%	-4%	25%	3%
CCCSc1nc2ccccc2c(=O)n1-c1ccccc1OC	-1%	8%	/	/	/
CN(C)c1oc(-c2ccccc2[N+](=O)[O-])nc1C#N	?	35µM*	-17%	-13%	-3%
COc1cc(CN(C)CC(=O)c2[nH]c(C)c(C(C)=O)c2C)ccc1OC(F)F	3%	22µM*	3%	-8%	-1%
Cc1ccc(NC(=S)Nc2ccc(S(=O)(=O)N3CCOCC3)cc2)cc1S(=O)(=O)N1CCOCC1	-8%	16µM*	5%	50%	76%
Cc1nc2ccccn2c1C(=O)N/N=C/c1ccc(CNC(=O)C(=O)Nc2ccccc2)o1	0%	-18%	-2%	-19%	3%
CCCCCn1c(=O)[nH]c2cc(C(=O)N3CCN(c4cc(Cl)ccc4C)CC3)ccc2c1=O	-2%	-2%	/	/	/
Cc1ccc(-c2csc(NC(=O)c3ccc(-c4ccccc4)cc3)n2)o1	-20%	10µM*	-8%	-4%	11%
Cc1ccc([N+](=O)[O-])c(-c2n[nH]c(=S)n2-c2cccc(Cl)c2)c1	3.2µM*	11%	18µM*	1%	83%
CN(Cc1cn(C)nc1-c1ccc(Oc2ccccc2)cc1)Cc1cnc2ccccn12	-1%	-23%	3%	-6%	-4%
Cc1cccc(CSc2nc3c(cc2C#N)CN(C)CC3)c1	-2%	-31%	-3%	12%	8%
SMILES	TbPYK inhibitor	Sm TGR block	LmPK inhibitor	RE007 growth inh	AMA1 RON2 block
Cc1nc(-c2ccc(OCC(C)C)c(C#N)c2)sc1C(=O)O	-2%	/	/	/	/
COc1ccc(N/C=C2/CCCCC2=O)cc1	-4%	40µM*	-14%	1%	-2%
COc1cccc(-c2ccc(SCC(=O)NCCc3ccccc3)nn2)c1	6%	-5%	-1%[11.5 µM]	3%	14%
CCC1C/C(=C\c2cc(OC)c(OC)cc2OC)C(=O)/C(=C/c2cc(OC)c(OC)cc2OC)C1 (stereo not drawn)	-5%	-21%	0%	9%	22µM*
CCOC(=O)C(=O)Nc1ccc(F)cc1	-2%	-9%	-5%	1%	-2%
CC1=NOC(=O)/C1=C/c1ccc2c(c1)OCO2	?	-24%	-5%	2%	-4%
Cc1cc(NC(=O)CC2CCCC2)n(-c2nc3ccccc3[nH]2)n1	3%	22µM*	8%	-7%	5%
CC1=C(C(=O)Nc2ccccc2)C(c2ccc(Br)cc2)n2nc(CCCO)nc2N1 (stereo not drawn)	4%	1%	/	/	/
Nc1ccc(-c2c3ccc(=O)cc-3oc3cc(O)ccc23)cc1C(=O)O	-5%	?	3%	-6%	-28%
S=c1[nH]nc(-c2cccnc2)n1-c1ccccc1	?	0%	-25%	-9%	-2%
COc1ccc(N(C(=O)c2cccnc2)S(=O)(=O)c2cccc([N+](=O)[O-])c2)cc1	-5%	?	3%	15%	-5%
CC(C)C1Nc2c(O)cc(Cl)c([N+](=O)[O-])c2C2C=CCC21 (stereo not drawn)	-15%	7.1µM*	-15%	?	21%
CC1c2cccn2CCN1S(=O)(=O)c1ccc(F)cc1 (stereo not drawn)	-2%	?	/	0%	-6%
COc1ccc(-c2n[nH]c(=S)n2-c2ccc(C)cc2)cc1OC	5µM*	-3%	14µM*	-6%	73%
Cc1cc(C)cc(NC(c2cccc(Cl)c2)c2nnc(-c3ccccc3)o2)c1 (stereo not drawn)	1%	1%	/	/	/
COc1ccc(N(CC2CO2)S(=O)(=O)c2ccccc2)cc1 (stereo not drawn)	-2%	40µM*	-1%	3%	32%
Cc1ccc(NC2CC(=O)N(c3ccc(C)cc3)C2=O)cc1 (stereo not drawn)	-4%	-28%	-1%	-11%	4%
Cc1cc(C)cc(-n2ccnc2SCC(=O)Nc2ccc3c(c2)OCO3)c1	4%	2%	/	/	/
CCOC(=O)C(=Cc1ccc(Br)cc1)C(=O)OCC	-3%	3.5µM*	-8%	?	16%
COc1cc(CNc2ccc3[nH]c(=O)[nH]c3c2)ccc1OCC(=O)NC(C)(C)C	-20%	3%	-6%	18%	-5%
Oc1c(Cl)cc(Cl)cc1/C=N/c1nccs1	-15%	6.3µM*	-9%	-20%	89%
COc1cc(CNCc2ccco2)cc(OC)c1O	0%	16µM*	0%	-26%	-1%
COc1ccc(C2(CNC(=O)/C=C\c3ccco3)CCCC2)cc1OC	-19%	3.2µM*	-4%	-10%	8%
Cc1c(NC2=C(Cl)C(=O)N(c3ccccc3Cl)C2=O)c(=O)n(-c2ccccc2)n1C	-27%	40µM*	3%	/	-3%
